# BoNT F protease: BoNT/F light chain protease inhibitors, primary screen, biochemical, flow cytometry, MLPCN library | Multiplex microsphere protease cleavage assay | inhibition, % at 10 µM | actives 0.22% (n = 360,000) | AID 588497, 2011; in the data active means inhibition above about 35%, passing the limit was not always enough; inconclusive means no clear call, values can overlap the other calls; further: plate controls were buffer without enzyme for full effect and enzyme alone for no effect
# BoNT-A LC inh2: BoNT/A light chain protease inhibitors, primary screen, biochemical, flow cytometry, MLPCN library; actives 0.17% (n = 360,000); inhibition, % at 10 µM; AID 588499, 2011; Botulinum neurotoxin type A light chain protease (Clostridium botulinum A str. ATCC 3502); multiplex microsphere protease substrate cleavage; in the data active means inhibition above about 30%; inconclusive means no clear call, values can overlap the other calls; further: plate controls were buffer without enzyme for full effect and enzyme alone for no effect
# 3CLpro inhibitor: SARS-CoV 3CLpro protease inhibitors, primary screen, biochemical, quenched FRET; Replicase polyprotein 1ab (Severe acute respiratory syndrome coronavirus), P0C6X7; recombinant SARS-CoV 3CLpro, quenched FRET peptide cleavage; inhibition, % at 6 µM; actives 0.14% (n = 290,000); AID 1706, 2009; in the data active means inhibition above about 12%
# Autofluor counter: counter-screen for toxin protease inhibitors: compound fluorescence; compound autofluorescence counterscreen, microsphere flow cytometry; active compounds read high; fluorescence intensity (concentration not given with the values); actives 3.1% (n = 360,000); AID 624483; in the data active means fluorescence intensity above about 16000; inconclusive means no clear call, values can overlap the other calls
# CCHF vOTU inh-1: CCHFV vOTU protease inhibitors, primary screen, biochemical, Pep-AMC substrate, fluorescence; Crimean-Congo hemorrhagic fever virus L polyprotein viral ovarian tumor (vOTU) protease …; inhibition, % at 11.5 µM; actives 0.55% (n = 370,000); further: 0% = vehicle wells with enzyme and 100% = no enzyme wells
# Anthrax LF inh2: Bacillus anthracis LF protease inhibitors, primary screen, biochemical, multiplex microsphere, MLPCN library. multiplex microsphere protease cleavage assay. Lethal factor (Bacillus anthracis), P15917. actives 0.12% (n = 360,000). AID 588501, 2011. inhibition, % at 10 µM; in the data active means inhibition above about 30%; inconclusive means no clear call, values can overlap the other calls; further: plate controls were buffer without enzyme for full effect and enzyme alone for no effect
# CCHF vOTU inh-2: CCHFV vOTU protease inhibitors, confirmation, biochemical, Pep-AMC substrate, fluorescence. shares compounds with CCHF vOTU inh-1. Recombinant CCHFV vOTU. inhibition, % at 11.5 µM. actives 17% (n = 1,900). AID 686976, 2013
# * hit, by the source's call; ? = inconclusive; . = not tested or not shown. Most compounds without a hit are left out; they make up all but 3.9% or so of the library. Unless noted, no stated cut-off is given here; in the data, active means inhibition above about 30%; inactive means the rest.
SMILES,BoNT F protease,BoNT-A LC inh2,3CLpro inhibitor,Autofluor counter,CCHF vOTU inh-1,Anthrax LF inh2,CCHF vOTU inh-2
Cc1nc2scc(C)n2c(=O)c1S(=O)(=O)Nc1ccc(OC(F)(F)F)cc1,4,1,2,5489,40*,6,-4
COc1cc(NCCCCCCN)c2ncccc2c1OC,-104,1,.,3052,102*,-62,94*
CCc1cccc(NC(=O)CCc2nc(-c3cccs3)no2)c1,-9,0,-6,5753,-2,-4,.
O=[N+]([O-])c1c(Nc2ccccn2)cc(Cl)c2nonc12,-18,0,3,4461,113*,-16,94*
O=C1CC(N2CCN(c3ccccn3)CC2)C(=O)N1CC(c1ccccc1)c1ccccc1 (centres undefined),18,1,-1,3140,38*,-1,-9
COC(=O)c1ccc(CSc2nnc(SCc3ccc(C(=O)OC)o3)s2)o1,5,1,-6,9631,10,-1,.
CCCCCc1ccc(-c2n[nH]c(=O)c3ccccc23)cc1,.,.,.,.,9,.,.
O=C(c1cccs1)N1C[C@H](O)[C@@H](n2cc(C3CC3)nn2)C[C@@H]1c1ccccc1,1,0,.,3830,30*,-9,-22
O=C(NC1CCc2ccccc21)c1cc(COc2ccc(F)cc2F)on1 (centres undefined),-4,0,8,2006,35*,-1,-16
C=C(c1ccccc1)c1ccc(N(C)C)cc1,11,0,-2,4239,-13,0,.
c1ccc(Cn2c(SCC3CCCCC3)nnc2-c2cccnc2)cc1,.,.,.,.,4,.,.
CC(=O)N1CCc2[nH]c3ccc(C)cc3c2C1,?,-1,-2,4127,-14,4,.
CC(=O)Nc1ccc(Nc2nc3ccccc3nc2NS(=O)(=O)c2ccc(Cl)c([N+](=O)[O-])c2)cc1,-9,-1,.,5211,32*,1,15
O=C(NC(NC1CCS(=O)(=O)C1)C(=O)c1cccs1)c1ccccc1 (centres undefined),.,.,0,.,2,.,.
Cc1cc(-c2cc(NC(=O)Cc3c[nH]c4ccccc34)ccc2Nc2cccnc2)ccc1F,.,.,.,.,10,.,.
Cc1ccc(S(=O)(=O)Nc2ccccc2C(=O)Nc2nc(-c3ccc(F)cc3)cs2)cc1,-4,-1,6,10562,30*,0,-16
Cc1ccc(S(=O)(=O)N2[C@@H](c3ccc(Cl)c(Cl)c3)C(C(=O)O)=C[C@H]2CC2CCCC2)cc1,-1,0,.,3836,34*,-2,18
COC(=O)N1C[C@H](Oc2cccc3ccccc23)[C@H]2C[C@@H]1c1ccccc1O2,.,.,.,.,-4,.,.
O=C(CCNc1ccc(Br)cc1)c1cccc([N+](=O)[O-])c1,-2,0,-4,4144,5,-8,.
CCOC(=O)[C@]12CCCC=C1N(CCCOC)C(=O)[C@@H]2CC(=O)NCC1CCCCC1,.,.,.,.,9,.,.
Oc1ccc(/C=N\Nc2cc(N3CCOCC3)nc(N3CCOCC3)n2)c(O)c1,-12,-1,0,10673,42*,-2,2
Cc1cc(C)cc(C(=O)OCCN(C)C2CN(Cc3cn(Cc4ccccc4C(F)(F)F)nn3)S(=O)(=O)C2)c1 (centres undefined),.,.,.,.,11,.,.
CCN(CC)c1ccc(CNc2nc3ccccc3n2CCN2CCCCC2)cc1,-8,-1,0,4980,30*,-7,1
Cc1ccc(OCc2nnc(SCC(N)=O)n2N)cc1,3,1,-3,5445,7,3,.
CC(CCc1ccccc1)NC(=O)c1ccc(NC(=O)c2ccccc2)cc1 (centres undefined),0,0,0,2170,32*,0,-8
SMILES,BoNT F protease,BoNT-A LC inh2,3CLpro inhibitor,Autofluor counter,CCHF vOTU inh-1,Anthrax LF inh2,CCHF vOTU inh-2
CC(=O)Nc1ccc(/C=N\NC(=O)c2cccc(S(=O)(=O)N(C)C)c2)cc1,.,.,.,.,7,.,.
O=C(NCc1ccco1)C1CCN(S(=O)(=O)c2ccccc2C(F)(F)F)CC1,10,0,.,3817,31*,-8,-12
CC(NC(=O)C(C)N1c2cccc3cccc(c23)S1(=O)=O)c1ccccc1 (centres undefined),-1,0,5,5392,32*,-3,-18
Cc1[nH]n(-c2ccccc2)c(=O)c1C(c1ccc(O)c([N+](=O)[O-])c1)c1c(C)[nH]n(-c2ccccc2)c1=O,-16,0,6,4215,70*,-1,-8
COCC(=O)Nc1nc(-c2ccc([N+](=O)[O-])cc2)cs1,-5,-1,-2,4556,9,0,.
Cc1c[nH]c2cccc(-c3ccc(OCc4ccccc4)cc3)c12,.,.,.,.,0,.,.
COc1ccc(OC)c2c1cc(C(=O)N[C@H](C(=O)N1CCC(C(=O)O)CC1)C(C)C)n2C,-6,-3,-5,3254,36*,-14,20
COc1ccc(CNC(=O)c2c(C)oc3c2C(=O)c2ccccc2C3=O)cc1,-6,0,0,4089,54*,-6,48*
O=C1C(=Cc2cn(-c3ccccc3)nc2-c2ccc(OCc3ccc(Cl)cc3)cc2)SC(=S)N1CCS(=O)(=O)O,16,0,.,3288,34*,-1,25
CCCCN(C(=O)Cn1nnc2ccccc21)C(C(=O)NCCOC)c1cccs1 (centres undefined),-2,0,2,3703,-7,2,.
COCCn1c(SCC(=O)NCC2CCCO2)nc2c(c1=O)SC(C)C2 (centres undefined),-2,0,-1,5497,32*,1,-10
COC(=O)Cc1ccc(N(Cc2ccccc2F)S(=O)(=O)c2ccc(Cl)cc2)cc1,3,1,-4,2462,32*,-2,2
CC(C)C[C@H](NC(=O)c1[nH]cnc1C(=O)Nc1ccccc1)C(=O)OC(C)(C)C,-2,0,.,2799,30*,2,16
COc1cc(NCCCCC(C)N)c2nccc(C)c2c1 (centres undefined),-42,0,.,3185,57*,-13,45*
CCCCCCn1c(=O)n2n(c1=O)[C@@H]1CN(S(=O)(=O)c3ccc(C)cc3)C[C@]1(O)[C@@H](OC(=O)NCc1ccc(OC)c(OC)c1)C2,3,0,.,4117,43*,-1,-9
CC(=O)Nc1ccc(S(=O)(=O)Oc2cccc(N3C(=O)C4CC=CCC4C3=O)c2)cc1 (centres undefined),-3,-1,1,6986,-10,-7,.

# Screens deposited in PubChem BioAssay by several laboratories.
